Data published in PubChem BioAssay (NCI).
This is part of a sample that, as a whole, favours compounds with a hit. Of some 83,000 tested, about 20% had one in any assay.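 48-hour exposure, single concentration, 96-well plates; percent growth endpoint where 0 means no net growth. Active: below 10.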 Active and inactive are the calls of the source.

tested on: SK-MEL-2 melanoma; experiment: NCI-60 one-dose screen, 48 h (100 = growth as untreated, 0 = no growth, -100 = all killed); settings: 10 µM unless noted
Description: Growth inhibition of the SK-MEL-2 human tumor cell line is measured as a screen for anti-cancer activity. Cells are grown in 96 well plates and exposed to the test compound for 48 hours. Compounds are tested at a single concentration, which is 10^-5 M for most compounds. The reported endpoint is percent growth (GI% or GIPRCNT), where numbers from 0 - 100% represent growth inhibition, and numbers from -100% - 0 represent cell death. For example, a value of 40 represents 60% growth inhibition. A value of 0 means no net growth occurred over the course of the experiment. A value of -40 indicates 40% of cells at the beginning of the experiment died by the end of the experiment. A value of -100 means all cells are dead at the end of the experiment.
NCI-60 Human Tumor Cell Lines Screen was performed using the standard one-dose NCI protocol, which is described in more detail at https://dtp.cancer.gov/discovery_development/nci-60/default.htm.
Compounds with GIPRCNT values below 10 were considered active. Activity score was based on GIPRCNT using the following formula: […]
Score is 0 for GIPRCNT values of 100 or above, 50 for GIPRCNT values of 0, and 100 for GIPRCNT values of -100.

Compound	growth
CCN=Cc1c(O)c(O)c(C(C)C)c2cc(C)c(-c3c(C)cc4c(C(C)C)c(O)c(O)c(C=NCC)c4c3O)c(O)c12	51.4% (inactive)
CCOc1cc(NC(=O)c2ccccc2)c(OCC)cc1N	112% (inactive)
c1nc(N2CCOCC2)c2[nH]ccc2n1	96% (inactive)
Nn1c(Nc2ccc(S(=O)(=O)Nc3ncccn3)cc2)nnc(/C=C/c2c(O)ccc3ccccc23)c1=O	89.2% (inactive)
Oc1cc(Nc2ccnc3cc(Cl)ccc23)c2ncccc2c1	94.4% (inactive)
O=C1NC(=O)C(Cc2ccc(OCc3ccc(-c4cc(F)c(F)c(F)c4)cc3)cc2)S1 (stereo not given)	94.4% (inactive)
CC1(C)CC[C@]2(C(N)=O)CC[C@]3(C)C(=CC[C@@H]4[C@@]5(C)C/C(=C/c6ccncc6)C(=O)C(C)(C)[C@@H]5CC[C@]43C)[C@@H]2C1	-86% [100 µM] (active)
C#C[C@]1(O)CC[C@H]2[C@@H]3CC=C4c5nc(Nc6ncccn6)sc5CC[C@]4(C)[C@H]3CC[C@@]21C	18% (inactive)
CCCCOC(=O)c1c(C)[nH]c(/C=C2\N=C(c3ccc[nH]3)C=C2OC)c1C	-64.6% (active)
COC(=O)[C@@H](NC(=O)NC(=O)NC(=O)CI)C(C)C	87.4% (inactive)
Nc1ccc(NC(=O)c2ccccc2)c2c1C(=O)c1ccccc1C2=O	108% (inactive)
COc1ccc(-c2nc3ccccn3c2/C=C/C(=O)c2cc(OC)c(OC)c(OC)c2)cc1OC	-28.5% (active)
Cc1cccc([N+](=O)[O-])c1I	112% (inactive)
N#Cc1ccc(-c2ccc(COc3ccc(CC4SC(=O)NC4=O)cc3)cc2)cc1 (stereo not given)	56.9% (inactive)
COc1ccc(OC)c(NC=O)c1	116% (inactive)
CC1(C)CC[C@]2(C(=O)O)CC[C@]3(C)C(=CC[C@@H]4[C@@]5(C)C/C(=C/c6cccnc6)[C@H](O)C(C)(C)[C@@H]5CC[C@]43C)[C@@H]2C1	-29.9% [100 µM] (active)
CCN1c2ccccc2C(Cl)(c2ccc(N(C)C)cc2)c2ccccc21	81.5% (inactive)
Cc1cc2c(C(C)C)c(O)c(O)c(C=NCc3ccoc3)c2c(O)c1-c1c(C)cc2c(C(C)C)c(O)c(O)c(C=NCc3ccco3)c2c1O	45.4% (inactive)
COC(=O)c1c(C)[nH]c(/C=C2\N=C(c3ccc[nH]3)C=C2OC)c1C	-72.8% (active)
C#C[C@]1(O)CC[C@H]2[C@@H]3CC=C4c5nc(Nc6ccccn6)sc5CC[C@]4(C)[C@H]3CC[C@@]21C	-29.6% (active)

Compound	growth
C=C(C)[C@@H]1CC[C@]2(C(=O)OC)CC[C@]3(C)[C@H](CC[C@@H]4[C@@](C)(CCc5nn[nH]n5)[C@H](C(=C)C)CC[C@]43C)[C@@H]12	-60.8% [100 µM] (active)
CC(=O)OC[C@]12CC[C@@H]([C@@H](C)C(N)=O)[C@@H]1[C@H]1CC[C@@H]3[C@@]4(C)CC[C@H](OC(C)=O)C(C)(C)[C@@H]4CC[C@@]3(C)[C@]1(C)CC2	-77.6% [100 µM] (active)
Cc1cc(C)c(O)c(CNCCCCCCNCc2cc(C)cc(C)c2O)c1	-61.8% (active)
COc1ccc(-c2cc(-c3ccc(Cl)cc3)nc(NCCCCNc3ccnc4cc(Cl)ccc34)n2)cc1	78% (inactive)
COc1ccc(CC(C#N)c2ccc(Cl)cc2)cc1 (stereo not given)	80% (inactive)
COc1ccc2nc3ccccc3c(NCCNCCO)c2c1	-56.1% (active)
O=C(NCCO)c1cccnc1	81.8% (inactive)
CC(C)[C@H]1COC(=O)N1[C@@H]1C(=O)N([C@@H](CCC(=O)N2CCN(C3CCCC3)CC2)C(=O)N[C@@H]2CCCc3ccccc32)[C@@H]1/C=C/c1cccc(Cl)c1	60% (inactive)
Fc1cc2[nH]ncc2c2c3c(c(-c4cn[nH]c4)nc12)CCCC3	-30.7% (active)
O=C(CCN1CCCCC1)c1ccc2ccccc2c1	102% (inactive)
NNC(=O)c1ccc(C(=O)NN)cc1	122% (inactive)
COc1cc2c(cc1OC(C)=O)C(=O)CCCC2	99.3% (inactive)
CN(C)c1cc(NN=C(c2ccc(O)cc2)c2ccc(O)cc2)c([N+](=O)[O-])cc1[N+](=O)[O-]	-12.1% (active)
C[C@@H]1C[C@H]2C(=O)O[C@@H](C)[C@H](NC(=O)[C@H](Cc3cc(F)cc(F)c3)NC(=O)Nc3ccc(C4CC4)cc3F)C(=O)N3CCC[C@H]3C(=O)N3CCCC[C@H]3C(=O)N[C@@H](C)C(=O)N2C1	16.7% (inactive)
O=C(Nc1ccc(CN2CCOCC2)c(C(F)(F)F)c1)c1nc2ccc3[nH]ncc3c2c2c1CCCC2	103% (inactive)
CC[C@]1(O)CC2CN(CCc3c([nH]c4ccccc34)[C@@](C(=O)OC)(c3cc4c(cc3OC)N(C=O)[C@H]3[C@@](O)(C(=O)OC)[C@H](OC(C)=O)[C@]5(CC)C=CCN6CC[C@]43[C@@H]65)C2)C1 (stereo not given in full)	18.8% (inactive)
CCN(CC)c1cc(N)c(Cc2c(N)cc(N(CC)CC)cc2Cl)c(Cl)c1	41.6% (inactive)
CCCCCCCCCCCCNC(=S)N/N=C/c1ccccc1O	80.8% (inactive)
C#CCOc1ccc(C2=NN(CC3CC3)C3N=C(Cl)c4ncn(CC5CC5)c4N23)cc1OCC#C (stereo not given)	82.7% (inactive)
Cn1cc(-c2noc(C(=O)c3cn(C)c4ncc(Br)cc34)n2)c2ccccc21	95.4% (inactive)
